Measured values taken from PubChem BioAssay (Tox21).
Inconclusive results are not listed. Entries that show only a call come without a potency. Unmarked numbers belong to inactive results. Active and inactive are the calls of the source. The call rests on the fitted dose curve.

Molecular target: Beta-2 adrenergic receptor (Homo sapiens) (UniProt P07550)
Assay: Adrenergic beta2 receptor (ADRB2) small molecule agonists, cell-based qHTS assay (AID 1963593);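 on activation: CHO cells stably overexpressing human ADRB2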
Conditions: CHO-ADRB2 cells, cAMP HTRF, 30 min; series mostly up to 42.5 µM
Summary of the method: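 CHO cells stably over-expressing ADRB2 were plated overnight at 37C, then dosed with compounds plus a stimulation mix containing 100uM IBMX and 25uM Ro-20-1724 for 0.5hr at room temperature. cAMP was measured by HTRF competition, 1hr.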
Potency means the concentration at half of the fitted maximal effect.

Beta-2 adrenergic receptor (Homo sapiens), sequence (P07550 whole entry, looked up): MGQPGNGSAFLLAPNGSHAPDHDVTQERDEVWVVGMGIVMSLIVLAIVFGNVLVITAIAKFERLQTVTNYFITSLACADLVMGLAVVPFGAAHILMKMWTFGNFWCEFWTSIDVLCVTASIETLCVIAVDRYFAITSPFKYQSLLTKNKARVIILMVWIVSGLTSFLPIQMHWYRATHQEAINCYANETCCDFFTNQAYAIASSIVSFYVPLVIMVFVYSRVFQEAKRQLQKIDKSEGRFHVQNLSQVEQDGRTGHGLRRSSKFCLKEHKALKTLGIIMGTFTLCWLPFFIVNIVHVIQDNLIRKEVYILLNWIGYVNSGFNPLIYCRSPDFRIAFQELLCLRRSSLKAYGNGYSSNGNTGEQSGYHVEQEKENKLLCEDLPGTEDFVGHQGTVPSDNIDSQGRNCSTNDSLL

Row | SMILES | Potency | activation
1 | NC(=O)c1cn(Cc2c(F)cccc2F)nn1 | inactive | –
2 | CCCCNc1ccc(C(=O)OCCN(C)C)cc1 | inactive | –
3 | OCCCCC(O)CO (stereo not drawn) | inactive | –
4 | CCOC(=O)CCC(=O)OCC | inactive | –
5 | CCCCCCCCCCCCCCCCCCO | inactive | –
6 | Cc1ccsc1/C=C/C1=NCCCN1C | inactive | –
7 | CCCCOC(=O)CC | inactive | –
8 | COC(=O)N/N=C/c1c[n+]([O-])c2ccccc2[n+]1[O-] | inactive | –
9 | CO[Si](C)(OC)c1ccccc1 | inactive | –
10 | Nc1c2c(nc3c1CCC3)CCCC2 | inactive | –
11 | O=C(O)C(=O)Cc1c[nH]c2ccccc12 | inactive | –
12 | O=C(O)CCN(C1(C(=O)NO)CCCC1)S(=O)(=O)c1ccc(Oc2ccc(F)cc2)cc1 | inactive | –
13 | Nc1cc(C(F)(F)F)ccc1S | inactive | –
14 | CCOC(=O)C1=NOC(c2ccccc2)(c2ccccc2)C1 | inactive | –
15 | NNc1nnc(NN)c2ccccc12 | inactive | –
16 | C=C/C(C)=C/C/C=C(\C)CCC=C(C)C | inactive | –
17 | [O]=[Bi] | – | 3.98% [at 8.39 µM]
18 | Cc1ccc(C(=O)Oc2ccc(C(O)CNC(C)(C)C)cc2OC(=O)c2ccc(C)cc2)cc1 (stereo not drawn) | 0.0841 µM (active) | –
19 | C=C1CC[C@H]2O[C@]2(C)CC[C@@H]2[C@@H]1CC2(C)C | inactive | –
20 | CC(=O)Oc1ccc(C2(c3ccc(OC(C)=O)cc3)C(=O)Nc3ccccc32)cc1 | inactive | –
21 | OCC(CO)n1cnc(-c2ccc(F)cc2)c1-c1ccnc(Oc2ccccc2)n1 | inactive | –
22 | CC1(C)S[C@@H]2[C@H](NC(=O)Cc3ccccc3)C(=O)N2[C@H]1C(=O)O (tested in a mixture with another compound) | inactive | –

Row | SMILES | Potency | activation
23 | C=C1CC[C@H](O)C/C1=C\C=C1/CCC[C@]2(C)[C@@H]([C@H](C)CCCC(C)C)CC[C@@H]12 | inactive | –
24 | O=C(c1ccc(O)cc1)c1ccc(O)cc1 | inactive | –
25 | CN(C)c1ccc(CCO)cc1 | inactive | –
26 | COc1ncnc(NS(=O)(=O)c2ccc(N)cc2)c1OC | inactive | –
27 | CCc1ccc(C(=O)C(C)CN2CCCCC2)cc1 (stereo not drawn) | inactive | –
28 | C[C@@H]1C[C@H]2[C@@H]3CCC4=CC(=O)C=C[C@]4(C)[C@@]3(F)[C@@H](O)C[C@]2(C)[C@@]1(O)C(=O)COP(=O)(O)O | inactive | –
29 | Nc1ccc(S(=O)(=O)Nc2ccccc2)cc1 | inactive | –
30 | Cc1cc(C)c(NC(=O)CN(CC(=O)O)CC(=O)O)c(C)c1Br | inactive | –
31 | O=C1c2ccccc2C(=O)C1c1nc2ccccc2c(Br)c1O | inactive | –
32 | CCN(CC)CCOc1ccc(Cc2ccccc2)cc1 | inactive | –
33 | CCC(C)CCCC(C)(C)O (stereo not drawn) | inactive | –
34 | Cc1ccc2oc(CN(Cc3ccccc3)C(=O)Nc3c(F)cc(F)cc3F)c(-c3ccc(Cl)cc3)c2c1 | inactive | –
35 | C[C@]12C=CC(=O)C=C1[C@@H](F)C[C@@H]1[C@@H]2[C@@H](O)C[C@@]2(C)[C@H]1CC[C@]2(O)C(=O)CO | inactive | –
36 | CS(=O)(=O)c1ccc([C@@H](C[C@H]2CCC(=O)C2)C(=O)Nc2cnccn2)cc1Cl | inactive | –
37 | Cc1cc(C)c(O)c(C(C)(C)C)c1 | inactive | –
38 | CCOC(=O)Cc1cccc2ccccc12 | inactive | –
39 | CO[C@@H]1[C@H](OC(=O)/C=C/C=C/C=C/C=C/C(=O)O)CC[C@]2(CO2)[C@H]1[C@@]1(C)O[C@@H]1CC=C(C)C | inactive | –
40 | CC1OC(=O)C(C)OC1=O (stereo not drawn) | inactive | –
41 | C#CCN[C@@H]1CCc2ccccc21 | 29.8 µM (active) | –
42 | C[C@]1(Cn2ccnn2)[C@H](C(=O)O)N2C(=O)C[C@H]2S1(=O)=O | inactive | –
43 | C/C=C/C(=O)CC | inactive | –
